Screens deposited in PubChem by several laboratories.
Rtt109 Vps75: inhibitors of C. albicans Rtt109/Vps75 HAT, primary screen, biochemical, ThioGlo CoA-SH fluorescence, plate reader. 330,000 tested, 0.16% active. inhibition, % at 34.9 µM. Histone acetyltransferase RTT109 (Candida albicans (strain SC5314 / ATCC MYA-2876)), …. purified Rtt109/Vps75, 4 h;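 active = inhibition of at least 50% in every replicate; inconclusive = best replicate reaches 50% inhibition but some replicates fall short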
rCAG RNA binder: binders of r(CAG) RNA repeats, primary screen, biochemical, fluorescence. 370,000 tested, 1.3% active. r(CAG) RNA repeat, TO-PRO-1 dye displacement fluorescence. inhibition, % at 3 µM;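 active = inhibition above the plate cutoff, the mean of all test compounds on that plate plus 3 SD, cut at about 35% in these data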;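 note: 0% = DMSO alone and 100% = 100 µM mitoxantrone as full dye displacement; higher means more dye released from RNA so lower well fluorescence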
PRMT1 FP inh: PRMT1 methyltransferase inhibitors, primary screen, biochemical, fluorescence polarization | Protein arginine N-methyltransferase 1 (Homo sapiens), Q99873 | recombinant PRMT1, activity-based probe fluorescence polarization | inhibition, % at 2.79 µM | 370,000 tested, 1.3% active;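 active = inhibition above about 21% made by adding two undisclosed values, limit read from the data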
ABHD5 PLIN5 PPI: ABHD5-PLIN5 interaction inhibitors, primary screen, cell lysate, split luciferase complementation, luminescence. Split G. princeps luciferase complementation, 4 h. inhibition, % at 4 µM. 360,000 tested, 0.78% active;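 active = inhibition above the mean inhibition across every tested compound plus 3 SD, cut at about 22% in these data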;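 note: 0% = DMSO only wells and the 100% control is not disclosed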
ALR H2O2 inh: inhibitors of human ALR sulfhydryl oxidase, primary screen, biochemical, H2O2 detection, HRP-luminol luminescence, single point. FAD-linked sulfhydryl oxidase ALR (Homo sapiens), P55789. inhibition, % (concentration not given with the values). 290,000 tested, 3.8% active. purified ALR, DTT oxidation;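 active = mean replicate inhibition above about 79%, with every replicate also reaching it, limit read from the data; inconclusive = only one of the two criteria met; inactive = mean below limit and not every replicate reaching it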
LANA-H2A inh: blockers of LANA interaction with H2A/H2B – biochemical, FP readout, HTS, primary screen | cell-free LANA-H2A/H2B peptide, fluorescence polarization | inhibition, % (no concentration beside the values) | 320,000 tested, 0.6% active | AID 2629, 2010; in the data active = inhibition mostly above about 10%, no sharp cut-off; inactive = mostly below about 6.7%
PRMT1 confirm: PRMT1 methyltransferase inhibitors, confirmation, biochemical, fluorescence polarization, triplicate; shares compounds with PRMT1 FP inh; recombinant His-PRMT1, activity-based probe fluorescence polarization; inhibition, % at 2.79 µM; 3,300 tested, 42% active;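 active = mean inhibition across replicates above the hit cutoff derived for the earlier primary screen, cut at about 22% in these data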
Numbers without * were called inactive; ? = inconclusive; / = not tested or not shown. Most compounds without a hit are left out; they make up all but 5.9% or so of the library.

SMILES	Rtt109 Vps75	rCAG RNA binder	PRMT1 FP inh	ABHD5 PLIN5 PPI	ALR H2O2 inh	LANA-H2A inh	PRMT1 confirm
O=C1CCC/C(=N/NC(=O)c2sc3ccccc3c2Cl)C1	15	-41	85*	-2	98*	-4	8
Cc1ccc2nc(-c3ccco3)c(Cc3ccsc3)n2c1	/	11	35*	/	/	/	27*
O=C1COc2ccc(C(=O)COC(=O)/C=C/c3ccc(Br)o3)cc2N1	-3	23	37*	5	6	-9	2
O=C(Cn1cc(C(F)(F)F)ccc1=O)N/N=C/c1ccc(Cl)c(Cl)c1	-3	-4	-3	6	-21	6	/
O=C(CSc1nnc(COc2ccccc2)n1Cc1ccco1)Nc1ccc2c(c1)OCO2	/	3	11	/	/	/	/
CCOc1cc(C(=O)Nc2ccc(S(=O)(=O)NC3=NCCCCC3)cc2)cc(OCC)c1OCC	7	-9	0	-1	0	-1	/
O=C1CC(N2CCN(C3CC(=O)N(CCc4ccccc4)C3=O)CC2)C(=O)N1CCc1ccccc1 (stereo not drawn)	1	-8	2	-5	4	3	/
O=C(O)CNc1nc(-c2ccccc2)c2cc([N+](=O)[O-])ccc2n1	1	9	26*	-10	-75	2	30*
COC(=O)C1=C(C)NC(=S)NC1c1cccc(OC)c1 (stereo not drawn)	/	2	-2	/	/	/	/
COC(=O)c1c(N2C(=O)CC(Sc3ccccc3C(=O)O)C2=O)sc(C)c1C (stereo not drawn)	?	12	64*	6	12	1	51*
Oc1ccc(NCc2ccc(OCc3ccccc3)cc2)cc1	/	-32	34*	-4	49	1	11
CN(C)c1cccc2c(S(=O)(=O)NC(=O)[C@H]3O[C@@H](n4ccc(=O)[nH]c4=O)[C@H](O)[C@@H]3O)cccc12	/	4	0	/	/	/	/
O=C1NC(=S)SC1=C1CCCCCC1	11	9	32*	-3	3	-3	0
CC(C)NC(=O)N[C@@H]1C[C@@H]2O[C@H](CO)CC[C@@H]2O[C@@H]1CCc1ccc(-c2ccccc2F)cc1	/	2	1	/	/	/	/
O=[N+]([O-])c1cc(-c2ncccn2)c([N+](=O)[O-])s1	-2	0	28*	20	98*	-1	37*
CC(=O)Nc1cc(-c2ccccc2N(C)C)cn2c(-c3ccc(S(C)(=O)=O)cc3)cnc12	/	-9	107*	8	/	/	20
O=C1NC[C@H](CCCCN2CCN(Cc3ccccc3)C(=O)C2=O)N(CCc2ccccc2)C1=O	/	0	-5	10	/	/	/
Cn1ncc2c(=S)nc(Cl)[nH]c21	8	3	31*	10	/	/	6
COc1ccc(Nc2nnc(SCc3cc(=O)n4ccsc4n3)s2)cc1	-6	17	29*	-2	-37	-4	35*
O=C(N[C@H](Cc1ccccc1)C(=O)NC1CCCCC1)[C@H]1O[C@@H](n2ccc(=O)[nH]c2=O)[C@H](O)[C@@H]1O	/	2	4	/	/	/	/
COc1ccc2c(c1)S/C(=C\C(=O)c1ccncc1)N2C	5	8	45*	3	-2	-4	11
CC(C)(C)c1nnc(SCC(=O)c2ccccc2)n(N)c1=O	-22	4	75*	-25	/	5	57*
O=C1C2C3C=CC(CNS(=O)(=O)c4ccccc4[N+](=O)[O-])(O3)C2C(=O)N1c1ccccc1 (stereo not drawn)	4	3	76*	16	-11	3	42*
CCOC(=O)Cn1nc(C)c(-c2ccccc2)c1N	/	1	-1	-7	36	0	/
CCN(CC)c1ccc(NS(=O)(=O)c2ccc(-c3ccc(=O)[nH]n3)o2)c(C)c1	0	5	42*	5	100*	0	3
